# The full ranking holds about 33,000 sequences; the median of “E-score (-0.5 to 0.5)” is about -0.012, and the highest 2% start at about 0.29. The sample holds the highest values, similar sequences and a random draw of the others, so the mix is not that of the screen.
# Target: T1, Ybr033w (UniProt P38073)
# T1 sequence: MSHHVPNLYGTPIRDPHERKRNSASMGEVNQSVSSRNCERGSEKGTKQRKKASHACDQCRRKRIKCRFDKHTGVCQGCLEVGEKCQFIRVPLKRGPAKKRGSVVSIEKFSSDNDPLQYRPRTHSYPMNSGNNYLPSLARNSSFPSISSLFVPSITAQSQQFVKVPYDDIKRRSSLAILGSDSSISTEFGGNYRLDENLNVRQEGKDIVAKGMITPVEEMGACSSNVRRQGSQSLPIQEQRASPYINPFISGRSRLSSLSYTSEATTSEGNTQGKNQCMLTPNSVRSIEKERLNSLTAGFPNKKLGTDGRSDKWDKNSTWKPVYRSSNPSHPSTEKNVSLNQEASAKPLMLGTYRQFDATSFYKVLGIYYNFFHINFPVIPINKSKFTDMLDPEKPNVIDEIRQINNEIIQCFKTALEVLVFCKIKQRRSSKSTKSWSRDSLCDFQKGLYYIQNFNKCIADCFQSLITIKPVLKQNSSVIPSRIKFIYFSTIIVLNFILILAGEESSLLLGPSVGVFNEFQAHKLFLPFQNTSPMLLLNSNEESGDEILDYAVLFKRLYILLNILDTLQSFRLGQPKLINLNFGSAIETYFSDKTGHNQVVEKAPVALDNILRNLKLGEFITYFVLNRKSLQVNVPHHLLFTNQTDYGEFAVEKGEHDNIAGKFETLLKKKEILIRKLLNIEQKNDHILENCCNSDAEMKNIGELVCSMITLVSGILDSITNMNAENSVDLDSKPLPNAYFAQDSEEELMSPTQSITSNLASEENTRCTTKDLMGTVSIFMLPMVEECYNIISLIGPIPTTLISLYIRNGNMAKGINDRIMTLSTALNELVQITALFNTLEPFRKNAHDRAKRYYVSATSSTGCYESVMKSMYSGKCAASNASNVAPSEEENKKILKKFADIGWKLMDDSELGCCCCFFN
# Assay: PBM E-score (8-mer binding enrichment) (E-score (-0.5 to 0.5)); higher = stronger / more preferred TF binding
# Conditions: protein concentration: 200 nM; construct: GST-full length
# Protocol: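 Universal 'all 10-mer' protein binding microarrays (Agilent AMADID 015681) probed with GST-tagged S. cerevisiae TFs (full-length or DBD) made by in vitro transcription/translation (PURExpress), about 100-200 nM. Bound TF was detected with fluorescent anti-GST. Each ungapped 8-mer (which stands for itself and its reverse complement) is scored by the PBM enrichment score (E-score), a modified Wilcoxon-Mann-Whitney statistic from -0.5 to +0.5, computed with the Universal PBM Analysis Suite. Scale: above 0.35 generally sequence-specific binding.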
row,Sequence,PBM E-score
1,CCATTTGC,0.0186
2,GTTCGAAC,0.209
3,AGCACTTC,0.0586
4,CGGTTCTA,0.0953
5,ATATATTA,0.306
6,ACTGGATG,-0.0668
7,AAATACTA,0.224
8,AAAGGAAA,0.303
9,GGCATAAA,0.167
10,CTGGAACA,0.31
11,GAATATTA,0.315
12,CTATAATA,0.156
13,CGTACTGC,-0.151
14,CGTTAATC,0.248
15,AAGGAAAC,0.0412
16,ATAGCCAT,0.0973
17,ATTAGATA,0.222
18,CAAAGTTA,0.279
19,CATTGAAA,0.29
20,CAGGGAAC,0.0159
21,GGAATATA,0.291
22,AGAGTGTG,-0.0636
23,GTTTGATA,0.177
24,GTAGATAA,0.333
25,CTGGTCCA,-0.17
26,GAATAATC,0.379
27,CTACAAAA,0.00298

row,Sequence,PBM E-score
1,CCTTGCTA,0.00278
2,AGTGTTGC,0.0949
3,CCTCGTAA,-0.0544
4,AATTTAAC,0.245
5,AGCATTCC,-0.043
6,TAAAATCA,0.274
7,AAAATCAA,0.221
8,CTTATTTC,0.235
9,AAATGTTC,0.346
10,GAACGGAA,0.0333
11,AATGATCA,0.0742
12,ATAAATTG,0.365
13,CTTAATTC,0.257
14,AGGGTAAG,0.0154
15,GGAACATA,0.313
16,TTGAAAAA,0.237
17,GATTAAGA,0.213
18,AATTCTCC,0.293
19,CGAGTGCC,-0.198
20,ATATATAG,0.332
21,ACCATCTC,-0.0025
22,GTCGGCCA,-0.277
23,AACCTTTC,-0.0863
24,CCAGGAAC,-0.103
25,GACGTCAA,-0.013
26,GGCGTGAC,-0.141
27,CGAAGAAA,0.156

row,Sequence,PBM E-score
1,AGGGTGAT,-0.055
2,GAATAAGA,0.0352
3,GTCCTTCA,-0.0408
4,ACGTACGA,-0.182
5,TAGAATAA,0.205
6,AGGCAGTG,-0.0313
7,AAATATCG,0.247
8,GATAGGAC,-0.188
9,ACTTGGAC,0.127
10,ACTAAATC,0.278
11,GGGAACAA,0.381
12,AACAAATT,0.374
13,AGGAAAAG,0.038
14,AACTAATG,0.29
15,TGGATACA,0.0503
16,AAAATCTG,0.235
17,AGTACCGG,-0.182
18,AATACTCA,0.229
19,TCGTCCAA,0.0311
20,ACGGGCAT,-0.108
21,CGGGAAAC,0.0713
22,GACTGTTA,0.0926
23,AAACAATC,0.234
24,AGTATTTC,0.34
25,CGAATAAA,0.145
26,GGGATATA,0.158
27,CTTAATAA,0.182

row,Sequence,PBM E-score
1,AAAGATCG,-0.0193
2,ATCCGGAC,-0.0654
3,CCAGAATA,0.0783
4,CTACAATA,0.164
5,AAATATCC,0.273
6,ATTTCTCC,0.404
7,AATCTACG,-0.0149
8,ACAGGTAC,-0.0953
9,ACCTACTC,-0.0816
10,AAATTTGG,0.0261
11,TCTGCGCA,0.0104
12,ACAATACT,0.219
13,GACAAATC,0.24
14,ATAGTTCA,0.202
15,AGTAAGAC,-0.00585
16,ATCTTCCC,0.121
17,ATTAGAGA,0.115
18,CATAATTA,0.284
19,AATGATCT,0.157
20,AAAGATCA,0.173
21,AGGACGGC,-0.235
22,ATTACTCG,0.132
23,AATCTTCA,0.318
24,AATTGTCA,0.139

# From the supplement of paper PMC3334620
